From the supplement of paper PMC10849652
The full data set covers some 7,900 targets. This sample favours those with a hit. About 0.6% of all pairs of compound and target were hits. Unmarked numbers belong to inactive results.

Key:
Assay in all cases: log2 fold change, soluble protein after heating vs DMSO (PISA); higher = thermal stabilisation; K562 cells, 10 uM, 30 min; active = over 0.2 and 3.5 SD of the protein, either way, in both replicates (recomputed)
erlotinib = compound: C#Cc1cccc(Nc2ncnc3cc(OCCOC)c(OCCOC)cc23)c1 [erlotinib]
In short: (§1)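 Values are thermal stability changes relative to control samples and are taken from duplicates. They are stated as log2 fold changes. Before quantification by TMTpro 16plex LC-MS/MS with equalised channel sums, K562 cells at 2×10^6 cells/mL were treated with 10 μM compound for 30 min, heated in aliquots for 3 min across 48°C-58°C, pooled, extracted in PBS with 0.5% NP-40 at 4°C, and centrifuged at 21,000xg for 90 min to give the soluble supernatant.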

[1] = compound: C/C(=N\NC(=O)C1=CC(=CC=C1)S(=O)(=O)N2CCOCC2)/C3=C(C=CC(=C3)Cl)O
In short: as §1

[2] = compound: C1=CC(=C(C=C1Cl)C2=NC3=NC=CN=C3C(=N2)NC4=CC=NC=C4)F
In short: as §1

[3] = compound: C1=CC(=CC=C1C2=NC3=C(N2)C=C(C=C3)C(=O)N)OC4=CC=C(C=C4)Cl
In short: as §1

[4] = compound: C1=CC2=C(C=CC(=C2)/C=C\3/C(=O)NC(=NCC4=CC=CS4)S3)N=C1
In short: as §1

[5] = compound: C1=CC2=NC=CN=C2C=C1/C=C/3\C(=O)NC(=O)S3
In short: as §1

[6] = compound: C1=CC=C(C=C1)C2=NC(=C(N2)C3=CC=NC=C3)C4=CC(=C(C=C4)Cl)O
In short: as §1

[7] = compound: C1=CC=C2C(=C1)C3=NNC4=CC=CC(=C43)C2=O
In short: as §1

[8] = compound: C1CCN(C1)C(=O)NC2=CC=CC(=C2)NC3=NC=C(C(=N3)NCCC4=CN=CN4)Br
In short: as §1

[9] = compound: C1CN(CCC1(CC2=CC=C(C=C2)Cl)N)C3=NC=NC4=C3C=CN4
In short: as §1

IRAK-1-4 Inhibitor I = compound: C1COCCN1CCN2C3=CC=CC=C3N=C2NC(=O)C4=CC(=CC=C4)[N+](=O)[O-] [IRAK-1-4 Inhibitor I]
In short: as §1

ibrutinib = compound: C=CC(=O)N1CCC[C@@H](n2nc(-c3ccc(Oc4ccccc4)cc3)c3c(N)ncnc32)C1 [ibrutinib]
In short: as §1

[10] = compound: CC(=O)c1cnc2ccc(-c3cc(Cl)c(O)c(Cl)c3)nc2c1N[C@H]1CC[C@H](CN(C)C)CC1
In short: as §1

ralimetinib = compound: CC(C)(C)Cn1c(N)nc2ccc(-c3[nH]c(C(C)(C)C)nc3-c3ccc(F)cc3)nc21 [ralimetinib]
In short: as §1

[11] = compound: CC(C)(O)CC(=O)NCCn1ccc2ncnc(Nc3ccc(Oc4cccc(C(F)(F)F)c4)c(Cl)c3)c21
In short: as §1

[12] = compound: CC(C)C1=C2N=C(C=C(N2N=C1)NCC3=CC=CC=C3)NCCCCCCN
In short: as §1

[13] = compound: CC(C)C[C@@H](C=O)NC(=O)[C@H](CC(C)C)NC(=O)[C@H](CC(C)C)NC(=O)OCc1ccccc1
In short: as §1

pinometostat = compound: CC(C)N(C[C@H]1O[C@@H](n2cnc3c(N)ncnc32)[C@H](O)[C@@H]1O)[C@H]1C[C@@H](CCc2nc3cc(C(C)(C)C)ccc3[nH]2)C1 [pinometostat]
In short: as §1

[14] = compound: CC1=C(C(CC(=O)N1)C2=CC=C(C=C2)C(F)(F)F)C(=O)NC3=C(C=C4C(=C3)C=NN4)F
In short: as §1

[15] = compound: CC1=C(C2=C(C=C1)C(=O)C3=CC=CC=C3N2CCCN)C
In short: as §1

UniProt Q96IZ7, sequence (Q96IZ7 whole entry, looked up): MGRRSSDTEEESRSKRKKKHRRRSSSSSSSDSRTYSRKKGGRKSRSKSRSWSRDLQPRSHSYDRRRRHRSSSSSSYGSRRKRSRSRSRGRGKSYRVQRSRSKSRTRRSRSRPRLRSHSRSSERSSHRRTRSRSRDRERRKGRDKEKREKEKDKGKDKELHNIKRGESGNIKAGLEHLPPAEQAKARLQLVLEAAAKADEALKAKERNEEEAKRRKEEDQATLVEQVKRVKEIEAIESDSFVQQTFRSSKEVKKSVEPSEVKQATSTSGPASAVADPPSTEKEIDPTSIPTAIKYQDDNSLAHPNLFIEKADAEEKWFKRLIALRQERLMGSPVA
UniProt Q5VUM1, sequence (Q5VUM1 whole entry, looked up): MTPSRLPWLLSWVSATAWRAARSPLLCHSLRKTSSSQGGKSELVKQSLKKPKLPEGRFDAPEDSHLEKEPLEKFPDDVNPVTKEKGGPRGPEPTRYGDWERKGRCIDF
UniProt Q9BWJ5, sequence (Q9BWJ5 whole entry, looked up): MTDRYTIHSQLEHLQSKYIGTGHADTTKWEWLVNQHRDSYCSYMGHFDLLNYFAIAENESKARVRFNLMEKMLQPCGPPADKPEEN
UniProt P04049, sequence (P04049 whole entry, looked up): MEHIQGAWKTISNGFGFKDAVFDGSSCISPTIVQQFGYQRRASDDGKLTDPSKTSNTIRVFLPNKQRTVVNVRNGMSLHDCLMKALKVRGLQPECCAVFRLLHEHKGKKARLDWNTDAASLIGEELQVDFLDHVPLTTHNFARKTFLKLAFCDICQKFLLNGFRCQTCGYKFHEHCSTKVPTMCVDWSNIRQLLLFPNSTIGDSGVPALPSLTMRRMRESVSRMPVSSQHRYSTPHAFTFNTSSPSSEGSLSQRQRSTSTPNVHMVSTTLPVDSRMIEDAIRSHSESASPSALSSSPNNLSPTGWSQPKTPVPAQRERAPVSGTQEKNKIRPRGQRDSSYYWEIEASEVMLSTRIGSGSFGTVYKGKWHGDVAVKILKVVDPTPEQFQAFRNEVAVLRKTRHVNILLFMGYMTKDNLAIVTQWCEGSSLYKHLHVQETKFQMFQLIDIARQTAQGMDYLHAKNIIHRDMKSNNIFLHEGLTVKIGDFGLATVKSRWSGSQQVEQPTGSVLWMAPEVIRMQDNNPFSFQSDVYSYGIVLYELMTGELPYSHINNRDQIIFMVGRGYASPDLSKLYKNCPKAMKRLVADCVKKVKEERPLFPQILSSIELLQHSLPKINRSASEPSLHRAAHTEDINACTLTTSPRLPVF
UniProt Q99961, sequence (Q99961 whole entry, looked up): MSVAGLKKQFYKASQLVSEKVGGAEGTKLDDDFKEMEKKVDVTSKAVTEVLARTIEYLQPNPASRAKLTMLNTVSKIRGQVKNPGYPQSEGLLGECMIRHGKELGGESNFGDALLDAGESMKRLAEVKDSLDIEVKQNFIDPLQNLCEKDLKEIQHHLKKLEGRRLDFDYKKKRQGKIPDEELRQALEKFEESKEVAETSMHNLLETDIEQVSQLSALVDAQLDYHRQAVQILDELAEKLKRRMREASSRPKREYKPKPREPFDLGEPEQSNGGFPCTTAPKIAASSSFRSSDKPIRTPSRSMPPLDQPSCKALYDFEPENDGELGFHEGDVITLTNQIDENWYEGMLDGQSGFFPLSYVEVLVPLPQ
UniProt Q96DX4, sequence (Q96DX4 whole entry, looked up): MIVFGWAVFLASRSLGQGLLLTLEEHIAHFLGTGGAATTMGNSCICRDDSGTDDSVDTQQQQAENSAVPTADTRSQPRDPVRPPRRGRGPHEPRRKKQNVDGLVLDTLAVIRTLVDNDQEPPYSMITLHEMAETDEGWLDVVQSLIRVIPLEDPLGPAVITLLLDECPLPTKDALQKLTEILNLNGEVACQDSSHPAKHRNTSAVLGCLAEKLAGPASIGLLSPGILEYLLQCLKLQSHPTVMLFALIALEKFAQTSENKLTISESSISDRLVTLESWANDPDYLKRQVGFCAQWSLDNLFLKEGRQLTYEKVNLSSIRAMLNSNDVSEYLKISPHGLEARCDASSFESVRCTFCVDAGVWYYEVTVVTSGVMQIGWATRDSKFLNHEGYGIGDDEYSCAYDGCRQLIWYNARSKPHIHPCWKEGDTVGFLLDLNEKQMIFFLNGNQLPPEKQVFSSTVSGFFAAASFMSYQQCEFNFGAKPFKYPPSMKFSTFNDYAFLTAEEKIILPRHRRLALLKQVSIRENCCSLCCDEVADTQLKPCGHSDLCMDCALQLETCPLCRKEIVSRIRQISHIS
UniProt Q8NEM2, sequence (Q8NEM2 whole entry, looked up): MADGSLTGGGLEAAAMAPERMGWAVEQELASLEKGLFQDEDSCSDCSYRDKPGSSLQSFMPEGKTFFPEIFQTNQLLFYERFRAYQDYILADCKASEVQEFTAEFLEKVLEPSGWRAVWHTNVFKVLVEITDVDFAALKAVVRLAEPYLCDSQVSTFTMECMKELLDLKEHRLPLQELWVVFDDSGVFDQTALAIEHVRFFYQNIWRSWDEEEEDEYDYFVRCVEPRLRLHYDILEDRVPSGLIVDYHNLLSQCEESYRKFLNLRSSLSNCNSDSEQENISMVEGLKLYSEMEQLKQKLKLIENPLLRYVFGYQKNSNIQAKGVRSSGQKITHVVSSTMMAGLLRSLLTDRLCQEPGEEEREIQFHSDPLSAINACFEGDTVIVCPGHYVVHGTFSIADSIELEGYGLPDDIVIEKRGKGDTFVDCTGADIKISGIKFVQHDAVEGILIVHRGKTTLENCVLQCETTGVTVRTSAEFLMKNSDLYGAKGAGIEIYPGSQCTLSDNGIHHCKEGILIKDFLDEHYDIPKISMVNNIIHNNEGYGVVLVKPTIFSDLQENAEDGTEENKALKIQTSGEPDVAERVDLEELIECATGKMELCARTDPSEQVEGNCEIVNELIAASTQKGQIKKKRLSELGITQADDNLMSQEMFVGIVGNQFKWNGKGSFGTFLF
UniProt Q8IXJ6, sequence (Q8IXJ6 whole entry, looked up): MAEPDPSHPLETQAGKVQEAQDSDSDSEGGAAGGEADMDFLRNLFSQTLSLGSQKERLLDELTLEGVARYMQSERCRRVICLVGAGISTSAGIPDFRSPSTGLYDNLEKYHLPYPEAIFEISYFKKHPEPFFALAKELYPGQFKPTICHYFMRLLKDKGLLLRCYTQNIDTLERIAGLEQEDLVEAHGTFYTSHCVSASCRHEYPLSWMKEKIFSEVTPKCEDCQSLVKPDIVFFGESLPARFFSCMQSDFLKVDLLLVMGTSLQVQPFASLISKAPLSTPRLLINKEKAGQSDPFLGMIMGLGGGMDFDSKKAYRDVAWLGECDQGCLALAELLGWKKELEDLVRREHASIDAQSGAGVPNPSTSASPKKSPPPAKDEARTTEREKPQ
UniProt Q15436, sequence (Q15436 whole entry, looked up): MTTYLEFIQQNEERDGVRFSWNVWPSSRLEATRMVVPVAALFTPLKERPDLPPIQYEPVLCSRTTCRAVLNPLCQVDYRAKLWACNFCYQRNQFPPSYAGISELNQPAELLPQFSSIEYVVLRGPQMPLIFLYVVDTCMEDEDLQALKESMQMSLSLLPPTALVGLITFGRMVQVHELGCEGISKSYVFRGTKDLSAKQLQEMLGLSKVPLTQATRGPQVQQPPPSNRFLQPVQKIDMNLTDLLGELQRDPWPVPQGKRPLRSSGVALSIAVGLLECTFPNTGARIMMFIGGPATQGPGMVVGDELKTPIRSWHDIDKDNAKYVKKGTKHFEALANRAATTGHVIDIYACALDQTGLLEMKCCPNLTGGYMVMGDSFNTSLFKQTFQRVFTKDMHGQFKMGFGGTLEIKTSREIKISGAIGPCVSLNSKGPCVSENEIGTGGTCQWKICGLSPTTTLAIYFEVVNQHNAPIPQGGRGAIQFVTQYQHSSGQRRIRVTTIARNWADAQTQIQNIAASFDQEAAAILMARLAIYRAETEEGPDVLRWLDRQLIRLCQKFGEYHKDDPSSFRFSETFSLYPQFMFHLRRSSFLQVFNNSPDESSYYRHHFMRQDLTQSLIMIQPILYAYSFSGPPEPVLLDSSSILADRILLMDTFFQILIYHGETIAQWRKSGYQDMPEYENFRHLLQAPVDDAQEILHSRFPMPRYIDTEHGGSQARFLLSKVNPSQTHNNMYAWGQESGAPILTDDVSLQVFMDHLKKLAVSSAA

Row | Target | log2 fold change (erlotinib) | log2 fold change [1] | log2 fold change [2] | log2 fold change [3] | log2 fold change [4] | log2 fold change [5] | log2 fold change [6] | log2 fold change [7] | log2 fold change [8] | log2 fold change [9] | log2 fold change (IRAK-1-4 Inhibitor I) | log2 fold change (ibrutinib) | log2 fold change [10] | log2 fold change (ralimetinib) | log2 fold change [11] | log2 fold change [12] | log2 fold change [13] | log2 fold change (pinometostat) | log2 fold change [14] | log2 fold change [15]
1 | RSPRY1 (UniProt Q96DX4) | 0.028 | 0.079 | 0.016 | 0.041 | 0.017 | -0.042 | -0.006 | -0.026 | -0.014 | 0.033 | 0.018 | 0.027 | 0.02 | -0.019 | -0.036 | 0 | 0.079 | -0.048 | 0.033 | -0.066
2 | RABGAP1L isoform 3 (UniProt Q5R372) | 0.087 | 0.052 | 0.161 | -0.021 | 0.029 | 0.033 | -0.001 | 0.035 | 0.004 | 0.007 | 0.057 | 0.02 | 0.011 | -0.012 | -0.206 | -0.068 | -0.034 | -0.006 | -0.137 | 0.055
3 | RBM39 (UniProt Q14498) | 0.087 | 0.074 | 0.013 | -0.028 | -0.021 | -0.052 | -0.022 | -0.168 | -0.071 | -0.232 | -0.193 | 0 | -0.497 (active) | 0.044 | -0.028 | -0.267 | 0.043 | 0.042 | -0.022 | 0.104
4 | SEC23A (UniProt Q15436) | 0.026 | 0.1 | 0.022 | -0.036 | -0.024 | 0.021 | 0.005 | -0.018 | 0.019 | -0.019 | 0.06 | 0 | 0.077 | 0.026 | -0.123 | -0.014 | -0.006 | -0.004 | 0.024 | 0.121
5 | SH3GL1 (UniProt Q99961) | 0.024 | 0.068 | 0.013 | 0.003 | 0.058 | 0.022 | 0.019 | 0.004 | -0.047 | -0.045 | -0.09 | -0.021 | -0.059 | 0.052 | -0.097 | -0.238 | 0.013 | 0.032 | 0.018 | 0.037
6 | SDHAF4 (UniProt Q5VUM1) | 0 | 0.104 | 0.026 | 0.031 | 0.118 | 0.033 |  | -0.117 | 0.054 | 0.094 | -0.071 | 0.01 | -0.055 |  | 0.081 | 0.149 |  | -0.082 | -0.101 | 0.021
7 | SIRT2 (UniProt Q8IXJ6) | 0.03 | 0.055 | 0.001 | 0.054 | -0.113 | 0.017 | 0.051 | 0.029 | 0.025 | 0.016 | 0.047 | -0.003 | -0.003 | -0.023 | 0.041 | -0.033 | 0.028 | -0.002 | -0.075 | -0.022
8 | RNPS1 (UniProt Q15287) | 0.008 | 0.194 | 0.06 | 0.053 | 0.164 | 0.013 | -0.022 | -0.319 | 0.048 | -0.118 | -0.159 | -0.031 | -0.317 | 0.128 | -0.039 | -0.126 | 0.066 | 0.08 | -0.032 | -0.746 (active)
9 | RAF1 isoform 2 (UniProt P04049) | -0.048 | 0.08 | -0.129 | 0.04 | 0.197 | 0.02 | 0.513 (active) | 0.01 | -0.121 | 0.022 | -0.038 | -0.058 | -0.263 | -0.054 | -0.072 | -0.12 | 0.066 | 0.29 |  | 0.09
10 | SHCBP1 (UniProt Q8NEM2) | -0.013 | -0.029 | -0.027 | 0.018 | 0.137 | 0.028 | -0.104 | 0.054 | 0.127 | -0.128 | -0.11 | -0.072 | -0.013 | 0.025 | -0.121 | -0.516 (active) | 0.012 | 0.066 | 0.074 | 0.02
11 | RSRC1 (UniProt Q96IZ7) | 0 | 0.135 | -0.148 | 0.071 | -0.033 | -0.057 | -0.026 | -0.073 | 0.016 | -0.1 | -0.062 | 0.034 | -0.178 | -0.01 | 0.056 | -0.071 | 0.009 | -0.017 | -0.012 | 0.047
12 | SF3B5 (UniProt Q9BWJ5) | -0.088 | -0.04 | 0.319 | 0.051 | 0.023 | 0.199 |  | 0.107 | -0.104 | -0.002 | 0.055 | 0.127 | -0.067 |  | -0.224 | 0.118 |  | 0.045 | 0.011 | 0.156
